Gli-Sufu block: antagonists of Gli-Sufu signaling; inhibition, % at 5 µM; Sufu-KO-LIGHT fibroblasts, Gli luciferase reporter luminescence; AID 588413; hit rate 0.74% among 340,000;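 active means inhibition above about 55%, limit read from the data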;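 further: 0% = DMSO-treated cells and 100% = wells with medium but no cells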
HIV Env fusion: HIV envelope-mediated fusion inhibition. HeLa-JRFL Env/CEM21 cell fusion, luciferase. inhibition, % at 12.3 µM. hit rate 1.1% among 360,000. AID 651610;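 active means mean replicate inhibition score of at least 50 and every replicate individually at or above 50; inconclusive means only one of the two criteria met; inactive means mean below 50 and not all replicates reaching 50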;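 further: 0% = plate neutral controls and 100% = maraviroc near 300 nM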
COUP-TFII inh: blocks human COUP-TFII nuclear receptor. P24468. HEK293T NGFI-A luciferase reporter, luminescence. inhibition, % at 8.6 µM. hit rate 0.7% among 370,000. AID 686940;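 active means inhibition above a per-plate cutoff, mean inhibition of test wells between control levels plus 3 SD, cut at about 38% in these data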;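 further: cells cotransfected with COUP-TFII expression vector driving the NGFI-A reporter; 0% = median of COUP-TF2 test wells and 100% = reporter-only cells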
Target sequence (P24468 whole entry, looked up): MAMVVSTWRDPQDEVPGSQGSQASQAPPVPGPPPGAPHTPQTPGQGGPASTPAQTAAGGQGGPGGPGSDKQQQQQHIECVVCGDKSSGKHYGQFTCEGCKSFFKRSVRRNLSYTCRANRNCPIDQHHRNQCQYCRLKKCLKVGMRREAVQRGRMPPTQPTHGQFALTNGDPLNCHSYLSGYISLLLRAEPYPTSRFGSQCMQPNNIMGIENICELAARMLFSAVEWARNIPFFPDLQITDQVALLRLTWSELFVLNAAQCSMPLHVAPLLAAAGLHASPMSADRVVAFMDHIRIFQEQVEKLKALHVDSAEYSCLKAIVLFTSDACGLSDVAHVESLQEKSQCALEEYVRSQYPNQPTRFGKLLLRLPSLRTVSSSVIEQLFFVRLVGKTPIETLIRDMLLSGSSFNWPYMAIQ
aDG glyco act: alpha-DG glycosylation activation | Pro5-aDG cells, alpha-DG glycosylation AlphaScreen (IIH6); 0% Pro5, 100% B10-LARGE cell signal | activation, % at 10 µM | hit rate 0.22% among 360,000 | AID 624168;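 active means activation of at least 8% versus controls, or a plate z-score of at least 8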;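 further: Pro5 are CHO cells carrying HIG-tagged alpha-DG that lacks glycosylation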
GalR3 antag: blocks the human galanin receptor 3; AID 651719; O60755; hit rate 0.44% among 360,000; inhibition, % at 3 µM; HEK293 GalR3-CNG cAMP membrane potential fluorescence; galR3 body fused to GalR1 C-terminus;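 active means inhibition above the screen-wide average plus 3 SD, cut at about 13% in these data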;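 further: forskolin and galanin both at EC90 stimulate the cells; cAMP rise reported by CNG channel membrane potential dye signal; 0% = forskolin plus galanin with DMSO and 100% = forskolin alone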
Target sequence (O60755 1-299 limits assumed): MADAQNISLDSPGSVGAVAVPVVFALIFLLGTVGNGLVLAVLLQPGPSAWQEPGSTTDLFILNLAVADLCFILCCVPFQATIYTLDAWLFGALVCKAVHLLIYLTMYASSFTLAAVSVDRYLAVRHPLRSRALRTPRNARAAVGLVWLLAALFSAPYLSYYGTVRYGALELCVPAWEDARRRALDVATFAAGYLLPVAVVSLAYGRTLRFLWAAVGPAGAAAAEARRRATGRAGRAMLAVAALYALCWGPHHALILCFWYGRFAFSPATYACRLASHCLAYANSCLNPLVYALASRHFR
Gli antag conf: Gli-SUFU antagonism confirmation, single concentration; Sufu-KO-LIGHT cells, Gli luciferase reporter, luminescence; inhibition, % at 5 µM; shares compounds with Gli-Sufu block; hit rate 40% among 2,500;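 active means mean inhibition at 5 µM reaching about 45%, limit read from the data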;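 further: plate controls were DMSO-treated cells for no effect and wells lacking cells for full effect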
SufuKO cytotox: cytotoxic in Gli-SUFU antagonist counter-screen; shares compounds with Gli-Sufu block; Sufu-KO-LIGHT cells cytotoxicity, ATP luminescence; cytotoxicity, % at 5 µM; hit rate 32% among 2,500;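 active means mean cytotoxicity at 5 µM above about 25%, limit read from the data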;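 further: cells exposed to compound overnight for roughly 16 to 18 hours; plate controls were DMSO wells with cells for no effect and medium without cells for full effect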
Wnt3a counter: counter-screen for Gli-SUFU antagonists: Wnt3a reporter inhibition; shares compounds with Gli-Sufu block; Wnt-LIGHT cells, Wnt3a-driven luciferase reporter, luminescence; inhibition, % at 6.25 µM; hit rate 20% among 2,500; AID 651995;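 active means mean inhibition above about 25%, limit read from the data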
Numbers without * were called inactive; u = inconclusive; x = no result given; [ ] = remark or other dose. Rows were chosen to be rich in hits. Some 2.1% of all compounds tested hit in one or more screens of this group.

SMILES | Gli-Sufu block | HIV Env fusion | COUP-TFII inh | aDG glyco act | GalR3 antag | Gli antag conf | SufuKO cytotox | Wnt3a counter
COc1ccc(-c2nc3c(C(=O)NCCN(C)C)cccc3c3ccccc23)cc1 | 18.3 | 2.8 | 3.3 | 3.0 | -8.6 | x | x | x
Cc1cccc(CCN2C(N(C)C)=NC[C@@H]2CC(C)C)c1 | 54.3 | -18.7 | -5.6 | -0.1 | -7.4 | 56.3* | 15.6 | 16.6
NC(Cc1ccc(Cl)cc1)c1csc(NC(=O)NCCc2ccccc2)n1 (stereo not given) | x | 31.2 | -9.3 | -0.3 | -8.1 | x | x | x
COc1ccc(-c2nn(-c3ccccc3)cc2/C=N/NC(=O)c2ccc(Br)o2)cc1 | 51.6 | x | -7.8 | 0.1 | 0.7 | 63.0* | 22.8 | -27.8
C[C@H]1CN([C@@H](C)CO)C(=O)Cc2cc(NC(=O)C3CC3)ccc2O[C@@H]1CN(C)C(=O)Nc1cccc2ccccc12 | x | 11.2[16.7 µM] | x | x | x | x | x | x
Cc1ccc(-c2csc(NC(=O)CN3CCOCC3)n2)cc1 | -7.4 | -12.6 | -6.7 | 0.2 | -10.1 | x | x | x
CC(C)Cn1c(N)c(C(=O)COC(=O)C2Cc3ccccc3CN2S(C)(=O)=O)c(=O)n(C)c1=O (stereo not given) | 55.6* | x | 25.6 | 1.1 | -7.7 | 61.5* | 31.0* | 8.0
Cc1ccc(S(=O)(=O)Nc2ccc3c(c2)CC(=O)N([C@@H](C)CO)C[C@@H](C)[C@H](CN(C)S(=O)(=O)c2ccc(C)cc2)O3)cc1 | x | -12.3[16.7 µM] | x | x | x | x | x | x
C[C@H](CO)N1C[C@H](C)[C@@H](CN(C)C(=O)C2CCCCC2)Oc2ncc(C#Cc3cccc(F)c3)cc2C1=O | x | 3.9[16.7 µM] | x | x | x | x | x | x
Cc1nn(Cc2c(F)c(F)c(F)c(F)c2F)c(C)c1NC(=O)c1ccc(COc2ccccc2Cl)cc1 | 9.6 | 41.1 | 0.8 | -0.2 | -5.0 | x | x | x
Cc1ccccc1/C=N/Nc1ccnc2cc(Cl)ccc12 | 2.3 | -18.7 | 12.2 | 1.8 | -2.6 | x | x | x
C[n+]1cn(CC(O)COCc2ccccc2)c2ccccc21 (stereo not given) | -19.1 | -23.0 | -3.3 | 0.2 | -5.2 | x | x | x
O=C(Nc1nc2c(s1)C(=O)CCC2)c1ccccc1 | 69.7* | x | -20.9 | 0.4 | -0.8 | -66.2 | 28.6* | 1.5
CCOc1ccc2c(c1)s/c(=N\S(=O)(=O)c1ccc(OC)cc1)n2C(F)F | 54.9 | x | 8.9 | 0.1 | -5.5 | 11.0 | -0.8 | -4.6
CC(Oc1ccccc1)C(=O)Nc1ccc(C(N)=O)cc1 (stereo not given) | 52.4 | -23.8 | -6.3 | -0.2 | -3.5 | 19.0 | 4.0 | -9.8
Cc1cc(C(=O)CSc2nc(N)cc(=O)[nH]2)c(C)n1CC1CCCO1 (stereo not given) | 5.4 | x | 0.7 | -0.2 | -2.5 | x | x | x
C[C@@H]1CCCCO[C@H](CN(C)S(=O)(=O)c2ccccc2)[C@@H](C)CN([C@@H](C)CO)C(=O)c2cc(NC(=O)C3CCCCC3)ccc2O1 | x | -22.8[16.7 µM] | x | x | x | x | x | x
Cc1nc2ccccc2n1CC(=O)NC(C)C1CC2CCC1C2 (stereo not given) | 60.4* | 33.9 | 29.9 | 1.3 | -6.0 | 53.8* | 15.4 | 15.4
O=C(C[C@H]1C=C[C@H](NC(=O)C2CCC2)[C@@H](CO)O1)NCc1ccccc1Cl | x | -6.8[16.7 µM] | x | x | x | x | x | x
CC(C)(C)NS(=O)(=O)c1cc2c3c(c1)CCN3C(=O)CC2 | -3.6 | 2.7 | 17.5 | 0.0 | -7.1 | x | x | x
O=C(c1ccco1)N1CCN(c2ccnc3cc(Cl)ccc23)CC1 | 53.9 | 16.2 | 7.8 | 1.0 | -3.3 | 41.9 | 9.2 | -22.4
CC(C)NC(=O)N(C)C[C@@H]1OCCCC[C@@H](C)Oc2ccc(NC(=O)Nc3cccc4ccccc34)cc2C(=O)N([C@H](C)CO)C[C@@H]1C | x | 8.0[16.7 µM] | x | x | x | x | x | x
COc1ccccc1-n1c(-c2ccccc2)c[nH]c1=S | 0.5 | 20.1 | 3.8 | 0.4 | -2.0 | x | x | x
CCOc1ccc2cc(C(=O)NCc3ccccc3)c(=N)oc2c1 | 53.6 | -8.9 | 3.1 | -0.1 | -11.7 | 8.0 | 13.2 | -39.3
CCn1c(COc2c(C)cccc2C)nnc1SCC(=O)N1CCN(c2ccccc2)CC1 | -19.3 | x | 32.9 | 0.4 | -4.8 | x | x | x
SMILES | Gli-Sufu block | HIV Env fusion | COUP-TFII inh | aDG glyco act | GalR3 antag | Gli antag conf | SufuKO cytotox | Wnt3a counter
COC(=O)C[C@@H]1CC[C@H]2[C@H](COc3ccc(NC(=O)c4cccc(OC)c4)cc3C(=O)N2C)O1 | x | -5.2[16.7 µM] | x | x | x | x | x | x
Cc1cc(C)c(OCC(=O)Nc2ccc(S(=O)(=O)N3CCCC3)cc2)c(C)c1 | 97.7* | 10.2 | 23.3 | 0.4 | -3.7 | 20.4 | 25.5* | -23.5
Cc1cc(=O)oc2cc(OCC(O)CN3CCc4ccccc4C3)ccc12 (stereo not given) | 95.1* | x | -7.3 | 0.0 | -5.8 | 11.4 | 13.8 | -44.5
COc1ccccc1OCC(=O)Nc1ccc(C(N)=O)cc1 | 69.2* | -83.0 | 12.2 | -0.3 | -3.7 | 26.9 | 3.6 | 4.4
CC[C@]12c3[nH]c4cc(CCC(=O)N(C)C)ccc4c3CCN1C(=O)[C@@H](CC(=O)NC/C=C(\C)CCC=C(C)C)C[C@@H]2C(=O)N1CCN(C(=O)c2ccco2)CC1 | 78.8* | x | x | 0.1 | x | 77.1* | 30.0* | 30.6*
COc1ccc(CCNc2ccc(S(N)(=O)=O)cn2)cc1 | 51.0 | -1.4 | 2.8 | 0.0 | -9.7 | 8.7 | 7.4 | 2.9
CC(C)NC(=O)Nc1ccc2c(c1)C(=O)N([C@@H](C)CO)C[C@@H](C)[C@H](CN(C)C(=O)Nc1ccc(F)cc1)OCCCC[C@H](C)O2 | x | 4.6[16.7 µM] | x | x | x | x | x | x
c1ccc(-n2ncc3c(NCCCN4CCOCC4)ncnc32)cc1 | -55.7 | -70.6 | -40.0 | 0.3 | -4.9 | x | x | x
N#C/C(=C/c1ccc(-c2ccc([N+](=O)[O-])cc2)o1)C(=O)Nc1nc(-c2cccs2)cs1 | 72.3* | -27.6 | -5.5 | 0.0 | -3.5 | 83.8* | 6.0 | 32.8*
COc1ccc(C2CC(c3cccs3)=NN2C(=O)CSc2nc(=O)n3ccccc3n2)cc1 (stereo not given) | 80.0* | -6.6 | 0.5 | 0.0 | -4.5 | 28.5 | 25.9* | 66.5*
Cc1noc(C)c1NC(=O)Nc1ccc2c(c1)C(=O)N([C@H](C)CO)C[C@@H](C)[C@H](CN(C)C)OCCCC[C@@H](C)O2 | x | 2.8[16.7 µM] | x | x | x | x | x | x
Nc1nc(N2CCN(C(c3ccccc3)c3ccccc3)CC2)n[nH]1 | 65.8* | -4.2 | -9.9 | -0.4 | 0.8 | 30.5 | 21.7 | -14.9
Cc1ccc(C(=O)N2CCCC(N(C)Cc3ccccc3)C2)s1 (stereo not given) | 94.8* | 14.9 | 4.6 | 0.0 | -6.0 | 22.9 | -3.0 | -29.1
CCN(CC)CCN1C(=O)c2oc3ccccc3c(=O)c2C1c1ccc(C)cc1 (stereo not given) | 80.0* | x | -14.2 | 0.0 | 2.5 | 21.9 | -6.0 | -22.1
O=C(CSCSCC(=O)NCC1CCCO1)NCC1CCCO1 (stereo not given) | 95.6* | x | 11.0 | 0.1 | -2.1 | 11.3 | 20.3 | -16.1
Fc1ccc(Cn2nnnc2CN2CCN(C3CCCC3)CC2)cc1 | 92.6* | x | 6.1 | 0.2 | -0.7 | 18.0 | -10.5 | -0.3
COc1ccccc1NC(=O)COc1ccc2c(c1)OCO2 | 59.3* | -23.6 | -33.3 | 1.3 | 0.7 | 14.9 | 11.3 | -64.8
Cn1c(N)c(C(=O)COC(=O)C2(c3cccc(F)c3)CCCC2)c(=O)n(C)c1=O | 99.0* | x | 11.3 | -0.7 | -1.9 | 15.1 | 2.3 | -6.9

Screening results from PubChem.
